Results on four compounds are retold here after ChEMBL document CHEMBL1961873, “Compounds: GSK PKIS; Assays: Nanosyn kinase panel” (2012).

Structures are written as SMILES.

Assay [1] addresses T1, Ephrin type-B receptor 2 (Homo sapiens) (UniProt P29323).
T1 sequence (whole entry): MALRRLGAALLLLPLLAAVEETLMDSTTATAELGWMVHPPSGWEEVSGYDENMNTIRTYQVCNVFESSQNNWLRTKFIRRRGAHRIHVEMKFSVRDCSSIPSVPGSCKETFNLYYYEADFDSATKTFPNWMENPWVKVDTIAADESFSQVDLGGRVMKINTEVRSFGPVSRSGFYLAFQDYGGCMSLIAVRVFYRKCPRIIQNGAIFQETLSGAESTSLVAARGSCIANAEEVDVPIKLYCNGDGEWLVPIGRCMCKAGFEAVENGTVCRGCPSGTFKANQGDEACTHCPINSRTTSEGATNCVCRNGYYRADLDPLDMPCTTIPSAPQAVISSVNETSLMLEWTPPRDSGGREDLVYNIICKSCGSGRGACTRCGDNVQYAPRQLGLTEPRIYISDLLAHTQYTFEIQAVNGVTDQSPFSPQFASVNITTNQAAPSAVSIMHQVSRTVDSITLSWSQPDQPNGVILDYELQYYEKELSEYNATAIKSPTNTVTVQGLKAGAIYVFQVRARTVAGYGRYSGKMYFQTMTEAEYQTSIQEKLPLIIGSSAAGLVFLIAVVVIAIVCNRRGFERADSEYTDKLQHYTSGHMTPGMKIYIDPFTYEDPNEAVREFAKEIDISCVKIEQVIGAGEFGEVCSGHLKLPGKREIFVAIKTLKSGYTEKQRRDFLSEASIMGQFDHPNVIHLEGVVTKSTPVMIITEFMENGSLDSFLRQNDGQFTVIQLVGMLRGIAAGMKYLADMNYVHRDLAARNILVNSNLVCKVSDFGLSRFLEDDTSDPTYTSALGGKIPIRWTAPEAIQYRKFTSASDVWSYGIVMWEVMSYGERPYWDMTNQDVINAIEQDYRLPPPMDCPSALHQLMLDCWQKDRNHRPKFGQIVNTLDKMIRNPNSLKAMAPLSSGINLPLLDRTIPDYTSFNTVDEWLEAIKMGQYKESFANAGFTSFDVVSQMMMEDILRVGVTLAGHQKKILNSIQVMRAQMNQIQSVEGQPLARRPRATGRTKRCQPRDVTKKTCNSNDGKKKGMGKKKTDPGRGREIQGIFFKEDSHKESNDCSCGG
Conditions: at 1 µM.

The target of assay [2] is T2, Ephrin type-B receptor 3 (Homo sapiens) (UniProt P54753).
T2 sequence (whole entry): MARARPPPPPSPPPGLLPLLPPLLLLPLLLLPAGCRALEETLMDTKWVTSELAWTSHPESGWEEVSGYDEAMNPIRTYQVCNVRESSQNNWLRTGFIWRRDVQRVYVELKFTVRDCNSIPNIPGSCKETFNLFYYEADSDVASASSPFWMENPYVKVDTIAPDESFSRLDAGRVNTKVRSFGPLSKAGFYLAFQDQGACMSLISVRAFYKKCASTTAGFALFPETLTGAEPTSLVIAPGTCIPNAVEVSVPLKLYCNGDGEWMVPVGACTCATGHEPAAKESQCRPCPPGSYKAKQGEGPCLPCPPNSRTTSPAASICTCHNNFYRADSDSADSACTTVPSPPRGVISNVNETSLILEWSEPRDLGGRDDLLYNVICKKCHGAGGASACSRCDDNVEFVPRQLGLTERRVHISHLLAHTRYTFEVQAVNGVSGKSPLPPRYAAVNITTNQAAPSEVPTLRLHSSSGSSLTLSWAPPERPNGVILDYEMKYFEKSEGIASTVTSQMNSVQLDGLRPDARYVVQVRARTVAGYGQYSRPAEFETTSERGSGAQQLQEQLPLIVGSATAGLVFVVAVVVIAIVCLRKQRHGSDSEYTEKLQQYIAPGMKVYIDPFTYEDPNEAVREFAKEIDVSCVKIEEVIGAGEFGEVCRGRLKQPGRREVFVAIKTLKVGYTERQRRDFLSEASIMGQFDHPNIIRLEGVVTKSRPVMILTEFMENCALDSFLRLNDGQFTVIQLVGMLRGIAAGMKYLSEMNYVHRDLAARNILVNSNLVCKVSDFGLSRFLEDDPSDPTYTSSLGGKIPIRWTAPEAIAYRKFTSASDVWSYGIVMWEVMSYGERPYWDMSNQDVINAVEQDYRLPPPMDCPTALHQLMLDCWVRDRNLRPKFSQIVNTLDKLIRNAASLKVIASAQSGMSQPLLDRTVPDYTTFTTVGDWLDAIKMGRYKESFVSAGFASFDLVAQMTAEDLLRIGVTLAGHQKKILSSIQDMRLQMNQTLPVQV
Conditions: at 0.1 µM.

The target in assay [3] is T2, Ephrin type-B receptor 3 (Homo sapiens). Conditions: at 1 µM.
Assay [4] deals with T3, Ephrin type-B receptor 4 (Homo sapiens) (UniProt P54760).
T3 sequence (whole entry): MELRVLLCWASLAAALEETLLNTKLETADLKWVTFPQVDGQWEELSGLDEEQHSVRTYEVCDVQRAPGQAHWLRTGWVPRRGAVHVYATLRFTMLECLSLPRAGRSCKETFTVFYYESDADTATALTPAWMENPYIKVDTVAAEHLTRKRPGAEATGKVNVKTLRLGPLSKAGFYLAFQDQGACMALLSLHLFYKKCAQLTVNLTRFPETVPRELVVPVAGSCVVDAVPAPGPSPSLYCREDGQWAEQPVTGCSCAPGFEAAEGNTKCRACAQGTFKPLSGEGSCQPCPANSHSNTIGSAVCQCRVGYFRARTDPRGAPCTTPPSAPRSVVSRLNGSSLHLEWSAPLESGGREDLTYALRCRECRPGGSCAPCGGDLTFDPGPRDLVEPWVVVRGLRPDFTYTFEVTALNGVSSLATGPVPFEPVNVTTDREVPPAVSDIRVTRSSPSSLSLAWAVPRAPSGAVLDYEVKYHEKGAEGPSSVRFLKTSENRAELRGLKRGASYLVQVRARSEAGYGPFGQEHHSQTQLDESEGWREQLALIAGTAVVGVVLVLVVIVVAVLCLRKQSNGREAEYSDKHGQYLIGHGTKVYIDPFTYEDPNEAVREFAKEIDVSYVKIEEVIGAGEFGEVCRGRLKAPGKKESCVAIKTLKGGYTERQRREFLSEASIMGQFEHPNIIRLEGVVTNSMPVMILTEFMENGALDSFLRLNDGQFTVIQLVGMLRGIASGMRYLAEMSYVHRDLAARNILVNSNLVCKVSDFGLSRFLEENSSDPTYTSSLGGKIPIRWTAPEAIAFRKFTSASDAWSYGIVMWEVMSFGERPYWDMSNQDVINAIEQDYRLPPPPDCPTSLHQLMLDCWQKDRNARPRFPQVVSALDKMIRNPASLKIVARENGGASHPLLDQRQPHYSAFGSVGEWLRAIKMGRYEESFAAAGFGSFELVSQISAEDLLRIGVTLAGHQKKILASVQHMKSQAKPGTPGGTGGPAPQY
As to conditions: at 0.1 µM.

Assay [5] deals with T3, Ephrin type-B receptor 4 (Homo sapiens). Conditions: at 1 µM.
The target in assay [6] is Receptor tyrosine-protein kinase erbB-2 (Homo sapiens) (UniProt P04626). As to conditions: at 0.1 µM.
Assay [7] shares this target. As to conditions: at 1 µM.
The target in assay [8] is Receptor tyrosine-protein kinase erbB-4 (Homo sapiens) (UniProt Q15303). Conditions: at 0.1 µM.
Assay [9] has as its target Tyrosine-protein kinase Fer (Homo sapiens) (UniProt P16591). As to conditions: at 0.1 µM.
For assay [10] the target is unchanged. As to conditions: at 1 µM.
Assay [11] deals with Tyrosine-protein kinase Fes/Fps (Homo sapiens) (UniProt P07332). As to conditions: at 0.1 µM.
Assay [12] shares this target. Conditions: at 1 µM.
Assay [13] deals with Fibroblast growth factor receptor 1 (Homo sapiens) (UniProt P11362). Conditions: at 0.1 µM.
Assay [14] shares this target. As to conditions: at 1 µM.
Assay [15] concerns the target Fibroblast growth factor receptor 2 (Homo sapiens) (UniProt P21802). Conditions: at 0.1 µM.
The target is the same in assay [16]. Conditions: at 1 µM.
In assay [17] the target is Fibroblast growth factor receptor 3 (Homo sapiens) (UniProt P22607). Conditions: at 0.1 µM.
Assay [18] shares this target. As to conditions: at 1 µM.
Assay [19] addresses Fibroblast growth factor receptor 4 (Homo sapiens) (UniProt P22455). As to conditions: at 0.1 µM.
The target of assay [20] is Receptor tyrosine-protein kinase erbB-4 (Homo sapiens) (UniProt Q15303). Conditions: at 1 µM.

Chain of Receptor tyrosine-protein kinase erbB-2 (Homo sapiens) (P04626 whole entry): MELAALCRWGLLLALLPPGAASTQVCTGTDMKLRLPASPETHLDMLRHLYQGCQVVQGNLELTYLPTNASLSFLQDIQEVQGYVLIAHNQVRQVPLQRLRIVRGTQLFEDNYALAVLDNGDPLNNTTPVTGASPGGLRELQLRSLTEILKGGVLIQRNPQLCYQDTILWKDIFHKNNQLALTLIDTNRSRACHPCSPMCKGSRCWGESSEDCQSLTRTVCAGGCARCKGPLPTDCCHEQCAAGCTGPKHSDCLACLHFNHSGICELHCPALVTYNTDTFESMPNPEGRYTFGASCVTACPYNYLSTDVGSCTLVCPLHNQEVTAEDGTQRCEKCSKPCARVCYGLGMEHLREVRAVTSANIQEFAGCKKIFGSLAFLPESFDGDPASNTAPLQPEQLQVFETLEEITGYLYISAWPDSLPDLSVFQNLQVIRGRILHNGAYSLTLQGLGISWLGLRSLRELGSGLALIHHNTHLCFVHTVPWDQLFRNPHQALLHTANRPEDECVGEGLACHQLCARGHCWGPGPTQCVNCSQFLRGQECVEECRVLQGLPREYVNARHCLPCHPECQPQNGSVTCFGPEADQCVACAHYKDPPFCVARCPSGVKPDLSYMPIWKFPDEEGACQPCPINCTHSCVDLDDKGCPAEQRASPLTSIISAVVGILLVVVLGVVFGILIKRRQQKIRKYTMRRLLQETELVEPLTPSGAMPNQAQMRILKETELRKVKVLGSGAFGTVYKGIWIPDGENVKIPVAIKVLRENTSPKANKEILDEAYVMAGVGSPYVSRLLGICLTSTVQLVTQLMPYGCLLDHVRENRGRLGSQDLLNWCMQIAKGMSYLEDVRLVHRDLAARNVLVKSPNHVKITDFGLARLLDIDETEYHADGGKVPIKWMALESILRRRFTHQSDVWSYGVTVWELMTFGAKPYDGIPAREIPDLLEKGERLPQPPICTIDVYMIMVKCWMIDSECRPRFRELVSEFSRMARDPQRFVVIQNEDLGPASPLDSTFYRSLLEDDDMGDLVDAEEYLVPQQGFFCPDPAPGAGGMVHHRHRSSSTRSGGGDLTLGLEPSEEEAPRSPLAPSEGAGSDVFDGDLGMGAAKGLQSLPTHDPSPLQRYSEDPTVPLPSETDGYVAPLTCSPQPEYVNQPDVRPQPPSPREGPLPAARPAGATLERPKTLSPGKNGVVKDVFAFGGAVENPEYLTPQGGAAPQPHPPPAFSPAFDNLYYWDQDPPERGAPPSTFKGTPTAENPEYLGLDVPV
Chain of Fibroblast growth factor receptor 2 (Homo sapiens) (P21802 22-821 limits assumed): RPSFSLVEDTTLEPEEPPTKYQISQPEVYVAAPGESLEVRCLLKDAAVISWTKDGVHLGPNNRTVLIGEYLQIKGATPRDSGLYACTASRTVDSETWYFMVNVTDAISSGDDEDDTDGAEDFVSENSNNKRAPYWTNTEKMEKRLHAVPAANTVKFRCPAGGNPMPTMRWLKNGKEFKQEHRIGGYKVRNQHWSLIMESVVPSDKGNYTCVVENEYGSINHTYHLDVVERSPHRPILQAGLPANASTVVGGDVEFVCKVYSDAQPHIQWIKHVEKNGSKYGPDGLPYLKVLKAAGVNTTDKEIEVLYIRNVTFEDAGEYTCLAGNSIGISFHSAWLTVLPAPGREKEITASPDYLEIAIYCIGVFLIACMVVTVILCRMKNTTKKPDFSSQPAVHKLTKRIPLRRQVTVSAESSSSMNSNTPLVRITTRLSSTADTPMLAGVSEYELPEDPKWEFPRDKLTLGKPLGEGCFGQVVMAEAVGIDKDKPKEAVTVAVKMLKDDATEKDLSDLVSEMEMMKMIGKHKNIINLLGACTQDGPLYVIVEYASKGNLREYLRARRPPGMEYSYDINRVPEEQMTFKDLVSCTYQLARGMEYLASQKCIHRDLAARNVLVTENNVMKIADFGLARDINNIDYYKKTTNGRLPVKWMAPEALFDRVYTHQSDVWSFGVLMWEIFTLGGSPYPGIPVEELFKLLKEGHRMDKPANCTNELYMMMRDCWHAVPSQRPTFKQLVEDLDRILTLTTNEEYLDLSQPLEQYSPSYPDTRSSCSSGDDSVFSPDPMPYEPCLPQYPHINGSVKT
Chain of Tyrosine-protein kinase Fer (Homo sapiens) (P16591 whole entry, looked up): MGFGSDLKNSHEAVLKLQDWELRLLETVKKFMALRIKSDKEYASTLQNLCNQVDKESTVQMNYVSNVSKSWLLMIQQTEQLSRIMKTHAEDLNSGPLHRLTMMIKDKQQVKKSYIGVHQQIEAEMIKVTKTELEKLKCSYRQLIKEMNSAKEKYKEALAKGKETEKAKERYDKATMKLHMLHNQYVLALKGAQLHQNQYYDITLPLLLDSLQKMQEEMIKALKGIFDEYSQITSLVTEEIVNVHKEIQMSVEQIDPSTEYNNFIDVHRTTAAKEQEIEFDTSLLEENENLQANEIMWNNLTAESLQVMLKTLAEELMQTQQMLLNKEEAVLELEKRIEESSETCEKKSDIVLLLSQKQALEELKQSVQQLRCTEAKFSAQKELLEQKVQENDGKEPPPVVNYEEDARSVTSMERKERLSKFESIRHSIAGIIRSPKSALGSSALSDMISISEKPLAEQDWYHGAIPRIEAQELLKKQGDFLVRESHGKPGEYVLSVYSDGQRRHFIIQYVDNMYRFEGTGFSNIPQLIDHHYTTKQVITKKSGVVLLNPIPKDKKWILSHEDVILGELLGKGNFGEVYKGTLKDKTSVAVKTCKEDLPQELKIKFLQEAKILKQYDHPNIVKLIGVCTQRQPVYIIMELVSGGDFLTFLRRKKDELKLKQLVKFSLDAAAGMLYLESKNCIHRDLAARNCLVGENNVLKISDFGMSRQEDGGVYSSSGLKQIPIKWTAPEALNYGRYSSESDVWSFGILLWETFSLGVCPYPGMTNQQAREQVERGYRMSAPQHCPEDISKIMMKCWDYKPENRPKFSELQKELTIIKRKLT
Chain of Tyrosine-protein kinase Fes/Fps (Homo sapiens) (P07332 whole entry): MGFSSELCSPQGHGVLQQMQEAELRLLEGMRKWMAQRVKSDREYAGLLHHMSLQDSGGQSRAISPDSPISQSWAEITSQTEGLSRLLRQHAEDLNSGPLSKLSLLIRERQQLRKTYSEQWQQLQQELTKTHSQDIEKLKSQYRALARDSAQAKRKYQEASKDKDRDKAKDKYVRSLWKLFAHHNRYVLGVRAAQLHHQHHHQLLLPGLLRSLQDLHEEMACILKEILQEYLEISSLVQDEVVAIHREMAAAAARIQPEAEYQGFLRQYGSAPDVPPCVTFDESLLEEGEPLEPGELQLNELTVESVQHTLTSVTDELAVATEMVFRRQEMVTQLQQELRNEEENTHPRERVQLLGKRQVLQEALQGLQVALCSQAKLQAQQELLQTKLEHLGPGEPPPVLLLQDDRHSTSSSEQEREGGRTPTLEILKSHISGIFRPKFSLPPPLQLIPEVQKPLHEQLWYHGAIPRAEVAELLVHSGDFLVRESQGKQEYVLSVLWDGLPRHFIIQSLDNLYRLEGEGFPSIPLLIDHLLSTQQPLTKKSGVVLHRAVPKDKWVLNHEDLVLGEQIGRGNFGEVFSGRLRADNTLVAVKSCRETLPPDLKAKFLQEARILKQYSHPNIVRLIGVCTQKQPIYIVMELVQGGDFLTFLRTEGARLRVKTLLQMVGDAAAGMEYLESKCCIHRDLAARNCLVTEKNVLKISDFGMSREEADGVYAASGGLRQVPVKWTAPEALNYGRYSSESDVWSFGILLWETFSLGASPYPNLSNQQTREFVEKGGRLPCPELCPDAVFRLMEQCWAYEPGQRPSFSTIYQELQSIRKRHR
Chain of Fibroblast growth factor receptor 4 (Homo sapiens) (P22455 22-802 limits assumed): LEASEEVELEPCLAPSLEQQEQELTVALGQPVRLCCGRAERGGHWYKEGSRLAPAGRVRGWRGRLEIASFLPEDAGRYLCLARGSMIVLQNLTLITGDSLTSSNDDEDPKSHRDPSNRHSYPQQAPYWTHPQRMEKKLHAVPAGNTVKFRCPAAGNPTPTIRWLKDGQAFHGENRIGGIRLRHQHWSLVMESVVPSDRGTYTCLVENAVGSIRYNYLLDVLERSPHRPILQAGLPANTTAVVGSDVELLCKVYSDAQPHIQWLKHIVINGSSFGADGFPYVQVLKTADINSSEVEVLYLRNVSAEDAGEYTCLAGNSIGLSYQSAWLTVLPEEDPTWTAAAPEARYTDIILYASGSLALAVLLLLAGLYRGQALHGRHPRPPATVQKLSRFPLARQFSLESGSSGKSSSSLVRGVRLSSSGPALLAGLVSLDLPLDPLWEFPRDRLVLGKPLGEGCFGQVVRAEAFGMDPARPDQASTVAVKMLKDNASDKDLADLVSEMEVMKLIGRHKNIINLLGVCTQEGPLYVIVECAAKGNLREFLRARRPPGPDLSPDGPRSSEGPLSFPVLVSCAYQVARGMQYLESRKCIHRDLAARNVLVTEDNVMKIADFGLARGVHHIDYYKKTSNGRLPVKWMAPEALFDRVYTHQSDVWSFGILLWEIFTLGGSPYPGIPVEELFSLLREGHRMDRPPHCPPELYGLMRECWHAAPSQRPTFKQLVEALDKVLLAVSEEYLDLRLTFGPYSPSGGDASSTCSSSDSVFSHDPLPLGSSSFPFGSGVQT

Take `COC(=O)Nc1nc2ccc(Sc3ccc(NC(=O)Nc4cc(C(F)(F)F)ccc4F)cc3)cc2[nH]1`: the inhibition in assay [1] was 79.9%; in assay [2], 3.25%; in [3], 11.3%; in assay [4], 6.3%; in assay [5] it was 57.2%; in assay [6], 0.24%. The inhibition is 1.41% in assay [7]; 1.95% in assay [8]; 1.93% in assay [9]; 1.11% in assay [10]; 0.33% in [11]; -0.58% in [12]. Also, the inhibition in [13] is -1.07%; in assay [14], -3.15%; in [15] it was 0.25%; in [16] it was 4%; in assay [17], 2.1%; in [18], 2.77%. The inhibition in assay [19] worked out at 3.12%.

Take `COc1ccc2cc(-c3c(-c4ccncc4)nc(-c4ccc([S+](C)[O-])cc4C)n3C)ccc2c1` (centres undefined): the inhibition came to 19.7% in assay [1]; 4.06% in [2]; 14.6% in assay [3]; 4.17% in [4]; 22.5% in assay [5]; 1.42% in assay [6]. In addition, the inhibition in assay [7] was 5.05%; in [8], 9.39%; in [20] it was 37.1%; in assay [9], 1.31%; in [10], 3.2%; in assay [11], -0.52%. In addition, the inhibition in [12] was -1.2%; in assay [13], -0.12%; in assay [14], 2.93%; in assay [15], -0.56%; in assay [16], 2.09%; in assay [17], 1.3%. In addition, the inhibition is 3.02% in [18] and 2.92% in assay [19].

For the compound `NC(=O)Cc1ccccc1Oc1nccc(-c2c(-c3ccc(F)cc3)ncn2C2CCNCC2)n1`, the inhibition amounted to 6.53% in assay [1]; 3.13% in assay [2]; 4.05% in assay [3]; 0.65% in assay [4]; 2.09% in [5]; 2.21% in assay [6]. Further, the inhibition was -1.85% in assay [7]; 12.1% in assay [8]; 17.1% in assay [20]; 6.39% in assay [9]; 4.36% in assay [10]; 1.68% in [11]. Also, the inhibition in assay [12] is 2.12%; in assay [13] it was 5.6%; in assay [14] it was 3.15%; in assay [15], 1.69%; in [16] it was 5.26%; in [17] it was 3.66%. Also, the inhibition in assay [18] came to 3.8%; in [19], 0.37%.

`CS(=O)(=O)CCNCc1ccc(-c2ccc3ncnc(Nc4ccc(OCc5ccccc5)c(Br)c4)c3c2)o1`: the inhibition in assay [1] is 6.61%; in assay [2], -1.4%; in [3], -0.23%; in [4], -1.9%; in assay [5], -0.22%; in [6], 10.8%. The inhibition in [7] stood at 73.5%; in assay [8], 42.6%; in assay [20] it was 79.8%; in [9], 2.74%; in assay [10] it was 4.54%; in assay [11], 2.7%. Besides, the inhibition in [12] was 1.88%; in [13], -3.67%; in assay [14] it was 4.36%; in [15], 1.07%; in [16] it was 4.45%; in assay [17], 0.3%. Besides, the values for the inhibition in assay [18] and in assay [19] were 1.62% and -4.71%, respectively.

As usually defined, the inhibition is the relative decrease from the control value, in per cent.
